High-throughput results (PubChem BioAssay)
HCMV inh = qHTS Assay for inhibitors of the human cytomegalovirus (HCMV). activity change, negative = inhibition, % at 57.5 µM. hit rate 4.5% among 410,000. AID 1259415, 2018. HFF cells, HCMV-luciferase reporter, 72 h; hits give low values; in the data active = activity change below about -60%; inconclusive = no clear call, values can overlap the other calls; inactive = above about -39%
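After 16 h attachment at 37C, HFF cells received test compound and HCMV-luciferase (1 PFU/cell); reporter luminescence read 72 h later, data normalized against buffer-only and known inhibitor Salinomycin.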
MARV entry inh = qHTS for inhibitors of binding or entry into cells for Marburg Virus. Marburg virus pseudotyped entry inhibition, cell reporter. Potency, µM (top dose mostly 37.8 µM), for the others: top-dose activity change, negative = inhibition, actives largely listed as inhibitors. hit rate 1.8% among 300,000; calls by dose curve; tested in HEK293 cells; note: potency is the fitted concentration of half-maximal effect
Vaccinia mCherry = qHTS for Stage-Specific Inhibitors of Vaccinia Orthopoxvirus: mCherry Reporter Primary qHTS; Vaccinia virus mCherry reporter infection, fluorescence; hit rate 0.63% among 310,000; Potency, µM (series often up to 36.5 µM), without a hit: at the highest dose activity change, negative = inhibition, usual class: inhibitors; calls by dose curve; tested in A549 cells; note: potency is the fitted concentration of half-maximal effect; nearly all actives have a fitted effect of over 35% in size
LASV entry inh = qHTS for Inhibitors of binding or entry into cells for Lassa Virus; Lassa virus pseudotype entry inhibition, cell reporter; Potency, µM (highest dose often 37.9 µM), for inactives: top-dose activity change, negative = inhibition, actives largely listed as inhibitors; hit rate 1.2% among 300,000; calls by dose curve; tested in HEK293 cells; note: potency is the fitted concentration of half-maximal effect; nearly all actives have a fitted effect of over 50% in size
Vaccinia Venus = qHTS for Stage-Specific Inhibitors of Vaccinia Orthopoxvirus: Venus Reporter Primary qHTS; Vaccinia virus Venus reporter expression, fluorescence; Potency, µM (doses to about 36.5 µM), inactives show at the highest dose activity change, negative = inhibition, most hits filed as inhibitors; hit rate 0.46% among 330,000; AID 720580, 2013; calls by dose curve; tested in A549 cells; note: potency is the fitted concentration of half-maximal effect; nearly all actives have a fitted effect of over 30% in size
FMDV antiviral = High Throughput Screening for Foot and Mouth Disease Virus Antivirals | FMDV antiviral cell-based qHTS | Potency, µM (series often up to 57.9 µM), inactives show at the top dose activity change, negative = inhibition, actives largely listed as inhibitors | hit rate 1.2% among 410,000 | AID 1159524, 2015; calls by dose curve; tested in HEK293T cells; note: read-out not given here; potency is the fitted concentration of half-maximal effect; nearly all actives have a fitted effect of over 45% in size
Starred values were filed as active, the others as inactive; ! = a repeat was not active; [ ] = another dose, or the depositor's remark. The list is not random: actives were taken first. Their share in the collection is about 6.5%. % is set by controls: 0 for no effect and ±100 for the full control effect.

`CCN1CCN(CCNC(=O)c2ccc3c(c2)N(Cc2ccc(F)cc2)C(=O)/C(=C/c2ccccc2)S3)CC1` gave HCMV inh -81*, MARV entry inh inconclusive, Vaccinia mCherry inconclusive, LASV entry inh inconclusive, Vaccinia Venus inconclusive and FMDV antiviral 6%.
Screening Cc1ccc(Cl)cc1N1CCN(C(=O)c2ccc3nc[nH]c3c2)CC1 returned HCMV inh -61*, MARV entry inh inconclusive, Vaccinia mCherry -20%, LASV entry inh inconclusive, Vaccinia Venus -9% and FMDV antiviral -16%.
For COc1ccc(C(=O)Nc2ccc(C)cc2C(=O)c2ccccc2)c(OC)c1 the results were HCMV inh inconclusive, MARV entry inh -48%, Vaccinia mCherry -18%, LASV entry inh -7%, Vaccinia Venus -19% and FMDV antiviral inconclusive.
Screening O=C1c2cccc3cccc(c23)C(=O)N1CCN1CCN(CC(O)COc2ccc3ccccc3c2)CC1 (configuration not stated) returned HCMV inh -63*, MARV entry inh inconclusive, Vaccinia mCherry -14%, LASV entry inh inconclusive, Vaccinia Venus -13% and FMDV antiviral inconclusive.
Screening Cc1cc(NC(=O)c2ccccc2)n(-c2nc3ccccc3[nH]2)n1 returned HCMV inh 17 and FMDV antiviral -20%.
`CC(=O)Nc1ccc(NC(=O)c2ccc(OCc3c(C)noc3C)cc2)cc1` gave HCMV inh 11, MARV entry inh -3%[46.1 µM], Vaccinia mCherry -8%, LASV entry inh 0%[46.1 µM], Vaccinia Venus -8% and FMDV antiviral -7%.
`COc1ccc(CNc2nc(-c3ccccc3OC)nc3ccccc23)c(OC)c1` gave Vaccinia mCherry -4%, Vaccinia Venus -4% and FMDV antiviral -18%.
Screening O=C(CSc1nnc2[nH]c(=O)cc(-c3ccccc3)n12)Nc1ccc(OC(F)(F)F)cc1 returned HCMV inh 22, Vaccinia mCherry -1%, LASV entry inh 8%[46.1 µM], Vaccinia Venus -8% and FMDV antiviral 39%.
CCCCCCNC(=O)c1cc(S(=O)(=O)N2CCc3ccccc32)ccc1F was read as HCMV inh -69* and FMDV antiviral -14%.
Cc1nc(-c2ccc(C(=O)Nc3ccccc3F)cc2)cs1 was read as HCMV inh -70*, MARV entry inh inconclusive, Vaccinia mCherry inactive, LASV entry inh inconclusive, Vaccinia Venus -16% and FMDV antiviral 8.9µM*.
For Cc1ccc2oc(=O)c3cnn(CC(=O)Nc4ccc(Br)cc4C)c3c2c1 the results were HCMV inh 8, MARV entry inh 1%[46.1 µM], Vaccinia mCherry -4%, LASV entry inh 4%[46.1 µM], Vaccinia Venus -10% and FMDV antiviral -7%.
`CCOC(=O)N/N=C/c1c(C)nn(-c2cccc(C(F)(F)F)c2)c1Cl` gave HCMV inh inconclusive, MARV entry inh inconclusive, Vaccinia mCherry inconclusive, LASV entry inh 7.1µM*, Vaccinia Venus inconclusive and FMDV antiviral inconclusive.
`Cn1c(SCC(=O)N2CCCC2)nc2ccccc21` gave HCMV inh -8, MARV entry inh 11%[46.1 µM], Vaccinia mCherry inactive, LASV entry inh 1%[46.1 µM], Vaccinia Venus -2% and FMDV antiviral 21%.
For CCOc1ccc(/C=N/NC(=O)c2cc3c(OC)cccc3[nH]2)cc1 the results were HCMV inh -63*, MARV entry inh inconclusive, Vaccinia mCherry inconclusive, LASV entry inh inconclusive, Vaccinia Venus inconclusive and FMDV antiviral -8%.
For CCCCOC(=O)Nc1cc(Cl)ccc1C the results were HCMV inh -81*, MARV entry inh 3%[46.1 µM], LASV entry inh 6%, Vaccinia Venus -12% and FMDV antiviral 2%.
Cc1ccc(NC(=O)CSc2nnc3c(n2)[nH]c2ccccc23)cc1 was read as HCMV inh 2, MARV entry inh 2%[46.1 µM], Vaccinia mCherry -2%, LASV entry inh 2%[46.1 µM], Vaccinia Venus 0% and FMDV antiviral 6%.
`COc1ccc(CNC(=O)c2ccc(N3CCCC3)c(NC(=O)NCc3ccc(F)cc3)c2)cc1` gave HCMV inh 6, Vaccinia mCherry -11%, LASV entry inh 2%[46.1 µM], Vaccinia Venus -17% and FMDV antiviral 9%.
`COc1cc(=O)n2c(c1C(=O)N(C)Cc1nccs1)CCN(Cc1cc(C)cc(C)c1)CC2` gave Vaccinia mCherry -19%, Vaccinia Venus -8% and FMDV antiviral -16%.
COc1cccc(/C=C/C(=O)Nc2ccc3nc(N4CCN(C)CC4)cc(C)c3c2)c1OC was read as HCMV inh -106*, MARV entry inh inconclusive, Vaccinia mCherry -20%, LASV entry inh inconclusive, Vaccinia Venus -20% and FMDV antiviral -23%.
For N/C(CCN1CCCCC1)=N\O the results were MARV entry inh -5%.
Screening CCN(CC)S(=O)(=O)c1cccc(NC(=O)c2ccc(-n3nc(C)cc3C)cc2)c1 returned HCMV inh -83*, MARV entry inh 16µM*, Vaccinia mCherry inconclusive, LASV entry inh inconclusive, Vaccinia Venus inconclusive and FMDV antiviral 20µM*.
`Cn1cc(/C=N/NC(=O)COc2ccccc2[N+](=O)[O-])c2ccccc21` gave HCMV inh -64*, MARV entry inh -38%, LASV entry inh 24% and FMDV antiviral -13%.
`COc1ccc(/C=C/C(=O)NC(=S)NCCc2ccc(OC)c(OC)c2)cc1` gave HCMV inh -62*, MARV entry inh inconclusive, Vaccinia mCherry inconclusive, LASV entry inh -17%, Vaccinia Venus inconclusive and FMDV antiviral inconclusive.
`CCN(c1ccccc1)S(=O)(=O)c1ccc(Cl)c(C(=O)NC2CCN(Cc3ccccc3)CC2)c1` gave HCMV inh -70*, MARV entry inh inconclusive, Vaccinia mCherry inconclusive, LASV entry inh inconclusive, Vaccinia Venus inconclusive and FMDV antiviral inconclusive.
COc1ccccc1CNC(=O)CSc1ncc(S(=O)(=O)c2ccc(C)c(Cl)c2)c(=O)[nH]1 was read as HCMV inh 13, Vaccinia mCherry -3%, LASV entry inh 18%[46.1 µM], Vaccinia Venus 8% and FMDV antiviral 10%.
Cc1cc(C(=O)NCc2cc(C)n(C)n2)sc1-c1ccccc1 was read as HCMV inh -83*, MARV entry inh inconclusive, Vaccinia mCherry -10%, LASV entry inh -29%, Vaccinia Venus -24% and FMDV antiviral -24%.
For CCC(C)NC(=S)Nc1ccccc1 (configuration not stated) the results were HCMV inh -6, MARV entry inh -2%[46.1 µM], Vaccinia mCherry inactive, LASV entry inh 1%[46.1 µM], Vaccinia Venus -5% and FMDV antiviral 3%.
For COc1ccc(CCNc2ncnc3c2c(-c2ccccc2)cn3-c2cccc(Cl)c2)cc1OC the results were HCMV inh 25, Vaccinia mCherry -19%, LASV entry inh inconclusive, Vaccinia Venus -11% and FMDV antiviral 25µM*.
Screening Cc1ccc(S(=O)(=O)CCc2nnc(NC(=O)CCl)s2)cc1C returned HCMV inh -78*, MARV entry inh inconclusive, Vaccinia mCherry -14%, LASV entry inh inconclusive, Vaccinia Venus -27% and FMDV antiviral -4%.
